Screening data from PubChem BioAssay.
Integrin act MD: activates integrin-mediated alleviation for muscular dystrophy; Potency, µM (top dose mostly 38.3 µM), without a hit: at the top dose activation, usual class: activators; alpha7betagal myoblasts, beta-gal FDG fluorescence, 48 h; actives 0.064% (n = 350,000);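 note: 100% = response of the positive control SU9516; nearly all actives have a fitted effect of over 60% in size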
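Alpha7betagal+/- myoblasts (passage 13) were plated 16-24 hr, then exposed to compounds (1:260 dilution of DMSO stock) for 48 hours at 37C. After MPER lysis, β-galactosidase reporter activity was read as FDG fluorescence (ex 480/em 540) after 30 minutes.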
BRCA1 expr up: activators of BRCA1 expression; actives 1.1% (n = 380,000); MCF7-BRCA1-FFLuc reporter, luminescence, 48 h; response scale: scaled: vehicle 0%, 10 µM genistein 100%; Potency, µM (series often up to 46.1 µM), for inactives: top-dose activation, most hits filed as activators; AID 624202; note: nearly all actives have a fitted effect of over 80% in size
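MCF7 cells carrying a BRCA1-firefly luciferase reporter (2000 cells/well, phenol-red free MEM) were attached for 2 h at 37 °C, then given compounds for 48 h. Luminescence was read 15 min after luciferase reagent; activity normalized to genistein (10 microM) and DMSO.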
GLP-1R agonist: agonists of human GLP-1 receptor; actives 0.007% (n = 380,000); Potency, µM (doses to about 45.6 µM), without a hit: top-dose activation, usual class: activators; HEK293 GLP-1R CRE-luciferase, luminescence, 4-6 h; cells express a hypersensitive GLP-1R form; P43220; note: % of control where 0% means no effect
Target sequence (P43220 whole entry, looked up): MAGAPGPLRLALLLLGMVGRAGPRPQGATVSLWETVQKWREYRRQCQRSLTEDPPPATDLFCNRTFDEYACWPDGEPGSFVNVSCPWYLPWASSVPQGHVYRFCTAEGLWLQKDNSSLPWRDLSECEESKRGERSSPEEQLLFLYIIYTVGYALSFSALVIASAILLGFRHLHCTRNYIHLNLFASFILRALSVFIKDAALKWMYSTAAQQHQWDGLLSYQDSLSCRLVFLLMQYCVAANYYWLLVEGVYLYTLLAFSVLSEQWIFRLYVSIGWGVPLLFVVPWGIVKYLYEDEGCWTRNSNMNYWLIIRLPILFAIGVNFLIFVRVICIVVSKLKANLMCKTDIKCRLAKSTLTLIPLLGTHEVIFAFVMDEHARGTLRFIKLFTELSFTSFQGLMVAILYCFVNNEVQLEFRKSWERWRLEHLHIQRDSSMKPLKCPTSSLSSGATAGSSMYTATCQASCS
GLP1R inv ag: GLP-1 receptor (human) inverse agonism; HEK293 GLP-1R CRE-luciferase, luminescence, 24 h; GLP-1R form is constitutively active; Potency, µM (doses to about 38.3 µM), for inactives: top-dose activity change, negative = inhibition, actives largely listed as inhibitors; actives 1.6% (n = 410,000); AID 624417; note: % is set by controls: 0 for no effect and ±100 for the full control effect; nearly all actives have a fitted effect of over 55% in size
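Readout was luciferase luminescence, measured 12 min after detection reagent at room temperature. Beforehand, GLP-1R reporter HEK293 cells had sat 12 h, then received compounds for 24 hr at 37 deg C.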
GLP1R cytotox: cytotoxic in the GLP-1 receptor inverse agonist counter-screen. HEK293 cAMP-luciferase reporter cells, luminescence, 24 h. Potency, µM (top dose mostly 38.3 µM), for inactives: at the highest dose activity change, negative = inhibition, actives largely listed as inhibitors. actives 0.13% (n = 410,000). AID 624418;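 note: loss of luciferase light is scored as toxicity; % is set by controls: 0 for no effect and ±100 for the full control effect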
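Quantitative HTS format, 1536 wells, 200 cells/uL seeded. Compounds: 23 nL, 24 h, 37 °C. Detection: luciferase reagent, luminescence at 12 min RT; decreased signal taken as cytotoxic.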
Starred values were filed as active, the others as inactive; i = inactive; u = inconclusive; x = not tested or not shown; ! = a repeat was not active; [ ] = another dose, or the depositor's remark. In the library only some 2.7% were active in any assay of this set; here they are far more common. Calls come from the whole dose curve; as a rule, active = well fitted curve in the direction sought with a large enough effect; inconclusive = small, poorly fitted or top-dose-only effect, or another doubt; inactive = no such curve, though single readings can be large; an effect the other way counts as inactive or inconclusive. Potency is the fitted concentration of half-maximal effect.

SMILES | Integrin act MD | BRCA1 expr up | GLP-1R agonist | GLP1R inv ag | GLP1R cytotox
O=C1[C@H]2[C@@H](c3ccc(C(F)(F)F)cc3)N[C@]3(CCCN(Cc4ccc(C(F)(F)F)cc4)C3=O)[C@H]2C(=O)N1Cc1ccccc1 | -57% | -7% | -4% | 4.5µM* | 3%
CN(CCOc1ccc(Br)cc1)CC(O)COc1ccc(C#N)cc1 (configuration not stated) | -38% | 2% | -1% | 4.5µM* | -5%
Cc1ccc(-c2nc(C)c(C(=O)O)s2)cc1 | -7% | -2% | -4% | 10µM* | -7%
Cc1ccc(C)c(NC(=O)N2CCc3ccccc3C2)c1 | 38% | 3.5µM* | -4% | -15% | -29%
COc1cccc(-c2cn3ncsc3n2)c1 | x | x | x | 10% | 1%
CC(C)(C)NC(=O)C(c1cccc2ccccc12)n1c(=O)c(-c2cc3ccccc3[nH]2)nc2ccccc21 (configuration not stated) | x | x | x | 6.3µM* | i
Cc1cc(-n2c(=O)[nH]c(=O)n(C)c2=O)ccc1Oc1ccc(S(=O)(=O)C(F)(F)F)cc1 | x | x | -4% | x | x
O=C(NC1CCCC1)c1cc(-c2ccccc2O)on1 | 22% | 2.8µM* | 17% | 11% | 9%
COc1ccc(CCNC(=O)c2ccc(CN3CCC(Cc4ccccc4)CC3)cc2)cc1OC | -20% | -60% | 8% | 9% | 11%
Cc1ccc(CC(=O)NO)cc1 | x | 0% | x | x | x
O=C(N/N=C/C(Cl)=C/c1ccccc1)c1ccccc1F | -2% | 10µM* | 20% | 33% | -1%
CC(C)CCNC(=O)c1ccc2nc(Cc3ccccc3)oc2c1 | x | x | x | u | 1%
CCCNC(=O)CNC(=O)c1ccccc1OCC(=O)Nc1ccc(Br)cc1 | x | -26% | x | x | x
CCN(CC(=O)Nc1cc(S(=O)(=O)N2CCCCC2)ccc1Cl)Cc1ccccc1 | -40% | -65% | 3% | 5.6µM* | 9%
CCN(CC)c1ccc2nc3ccccc3[n+](CC)c2c1 | -47% | -90% | -1% | u | 11µM*
COc1ccc(/C=C/C(=O)NC(=S)Nc2ccccc2)cc1OC | -6% | -26% | 25% | 8% | -4%
CCN(CC)C(=S)SCC(=O)c1ccc(Br)cc1 | -2% | 13µM* | 3% | u | 7%
Cc1ccc(-c2onc(C)c2C)cc1S(=O)(=O)N1c2ccccc2CC1C (configuration not stated) | x | x | x | 10µM* | 12%
Cc1cccc(C)c1OCC(=O)N1CC2(C)CC1CC(C)(C)C2 (configuration not stated) | 20% | -17% | 6% | u | -12%
CCC(c1nnnn1CCc1ccccc1)N(Cc1ccco1)Cc1cc2c(C)ccc(C)c2[nH]c1=O (configuration not stated) | 0% | -63% | 1% | 11µM* | -25%
Cc1cc(N2CCN(C)CC2)nc2ccc(NC(=S)NCc3cccs3)cc12 | -62% | -27% | 2% | 1µM* | u
CN(C)c1ccc(NS(=O)(=O)c2cc(Cl)ccc2Cl)cc1 | 11% | -54% | 0% | u | u
C[N+]1(C)CCC(OC(=O)CC(O)(c2ccccc2)C2CCCC2)C1 (configuration not stated) | x | x | -4% | x | x
Cc1[nH]n(C(N)=S)c(=O)c1N=Nc1ccc(Br)cc1 | 11% | 4.5µM* | -9% | -16% | -3%
N#C/C(=C\c1ccccc1)C(=O)Nc1sc2c(c1C(N)=O)CCC2 | x | x | x | 15% | -4%
SMILES | Integrin act MD | BRCA1 expr up | GLP-1R agonist | GLP1R inv ag | GLP1R cytotox
CC(C)C[C@@H](CN1CCCC1CN1C(=S)NC[C@@H]1Cc1ccc(O)cc1)N1C[C@H](Cc2ccc(O)cc2)N(CCc2ccccc2)C1=S (some centres not stated) | -40% | -79% | -2% | 7.9µM* | u
Cc1ccc(C)c(N(C(=O)c2nsc(Cl)c2Cl)C(C(=O)NC2CCCC2)c2ccc(O)cc2)c1 (configuration not stated) | 9% | -71% | 0% | 5.6µM* | 9%
O=C(Cc1ccccc1)Nc1ccc(NC(=O)C2CC2)nc1 | 11% | 12% | 3% | -5% | -8%
O=C(CSc1ccccn1)c1ccc2c(c1)OCO2 | 0% | 7.1µM* | 3% | 0% | 2%
O=C(Nc1ccc(Cl)cc1)N1CC=CCC1 | -1% | 7.9µM* | -2% | 4% | -7%
O=[N+]([O-])c1cc(Cl)ccc1-c1nc(-c2ccncc2)no1 | -27% | 86% | 4% | 11% | -1%
CSc1ccccc1NC(=O)Nc1ccccc1 | -8% | 65% | -1% | 1% | 2%
O=C(CCn1cnc2onc(-c3ccc(F)cc3)c2c1=O)Nc1ccc(F)c(Cl)c1 | x | x | x | 13µM* | -10%
O=C(CNC(=O)c1cccc(F)c1)N/N=C/c1cc(Br)ccc1OCc1ccccc1 | 10µM* | 25% | -4% | 14% | -1%
CC1CCC/C=C/C(=O)c2c(O)cc(O)cc2CC(=O)O1 (configuration not stated) | -52% | -89% | -10% | 5µM* | u
COc1ccccc1N1CCN(CC(=O)Nc2ccc(CN3CCCCC3)cc2)CC1 | -48% | -1% | -2% | u | u
CCOC(=O)N1CCc2c(sc3c2c(=O)n(Cc2ccccc2)c(=O)n3Cc2cccc(C)c2)C1 | -4% | -6% | 8% | 10µM*! | 3%
CCN(CC)C(=O)C(=O)Nc1ccc(F)c(Cl)c1 | -17% | 8.9µM* | 15% | 5% | -3%
CCOC(=O)CC(NC(=O)CCc1c(C)nc2c(-c3ccccc3)c(C)nn2c1C)c1ccc(C)cc1 (configuration not stated) | x | -33% | -3% | -2% | -16%
COc1ccc(/C=C/C(O)=C2/C(=O)N(C)C3(C)CC2c2ccccc2O3)cc1 (configuration not stated) | -46% | -104% | -10% | u | -7%
CCCC(NCC(O)COc1ccc(-c2ccccc2)cc1)c1ccccc1 (configuration not stated) | -61% | -88% | -6% | 13µM* | u
Cc1ccc(SCc2nc(-c3ccc(C(=O)NCc4ccc(Cl)cc4)cc3)oc2C)cc1 | x | x | x | 14% | 1%
COC(=O)CC1=C(c2ccc([N+](=O)[O-])cc2)CCC1=O | -13% | -10% | 23% | 6% | -2%
COc1ccccc1CNC(=S)NCc1ccc(Cl)cc1 | -26% | -2% | -3% | 10µM* | -28%
CC1Nc2ncnc(N3CCN(c4ccccc4)CC3)c2N(Cc2ccccc2)C1=O (configuration not stated) | -26% | -11% | -6% | -11% | 8%
O=C(Nc1ccccc1Br)c1ccc(OC(=S)N2CCOCC2)cc1 | 9% | 7.9µM* | 8% | 23% | 9%
CCCCN1C(=O)C(=O)N(CC(=O)N2CCN(c3ccccc3)CC2)C1=O | -16% | 7% | 7% | -1% | 0%
Cc1ccc(OCC(=O)N2CC3(C)CC2CC(C)(C)C3)cc1 (configuration not stated) | 12% | -15% | 0% | 10µM* | -10%
Clc1ccc(-c2cc3ccccc3nc2N2CCOCC2)cc1 | 4% | -18% | 7% | 10µM* | 3%
COc1ccc(S(=O)(=O)Nc2ccc(-c3cn4ccsc4n3)cc2)cc1C | x | 0% | -5% | 24% | -2%
COC(=O)C1=C(C)NC(COC(N)=O)=C(C(=O)OC(C)C)C1c1cccc(Cl)c1Cl (configuration not stated) | x | x | -5% | x | x
Oc1c(CN2CCN(c3ccccn3)CC2)cc(Cl)c2cccnc12 | -41% | -93% | 7% | 0.5µM* | u
COc1ccc(NC(=O)/C=C/c2cc(Br)ccc2OC)cc1 | -8% | -22% | -15% | u | 6%
